Rows were chosen to be rich in hits. Some 4.7% of all compounds tested hit in one or more screens of this group.
TGFb inhibitor: blocks TGF-b signaling. Potency, µM (doses to about 46.1 µM), for inactives: top-dose activity, negative = inhibition, actives largely listed as inhibitors. 410,000 tested, 1.2% active. HepG2 CAGA-GFP TGF-b/SMAD3 reporter, GFP fluorescence, 18 h; TGF-beta stimulated, 500 pg/mL final. AID 588855; further: potency means the concentration at half of the fitted maximal effect; on the % scale 0 is the no-effect control and ±100 the full control effect; nearly all actives have a fitted effect of over 65% in size
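Using HEPG2 CAGA-GFP reporter cells at 1000 cells/well, we pinned test compounds, stimulated with recombinant TGF-beta (500 pg/mL final) and measured total well GFP after 18 h.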
ATXN viability: cell viability loss in ATXN counter-screen | 400,000 tested, 0.49% active | S2 cells (HEK-293 line with an ATXN2-luciferase reporter) viability, CellTiter-Fluor protease fluorescence, 24 h | Potency, µM (highest dose often 56.7 µM), actives largely listed as cytotoxic | AID 651635; further: potency means the concentration at half of the fitted maximal effect; nearly all actives have a fitted effect of over 40% in size
DRD3 agonist: activates the human D3 dopamine receptor | P35462 | D3R DiscoveRx beta-arrestin cells, luminescence, 90 min | max activation, % | 410,000 tested, 0.58% active; in the data active means max activation above about 30%; further: 0% is about no effect
Target sequence (P35462 whole entry, looked up): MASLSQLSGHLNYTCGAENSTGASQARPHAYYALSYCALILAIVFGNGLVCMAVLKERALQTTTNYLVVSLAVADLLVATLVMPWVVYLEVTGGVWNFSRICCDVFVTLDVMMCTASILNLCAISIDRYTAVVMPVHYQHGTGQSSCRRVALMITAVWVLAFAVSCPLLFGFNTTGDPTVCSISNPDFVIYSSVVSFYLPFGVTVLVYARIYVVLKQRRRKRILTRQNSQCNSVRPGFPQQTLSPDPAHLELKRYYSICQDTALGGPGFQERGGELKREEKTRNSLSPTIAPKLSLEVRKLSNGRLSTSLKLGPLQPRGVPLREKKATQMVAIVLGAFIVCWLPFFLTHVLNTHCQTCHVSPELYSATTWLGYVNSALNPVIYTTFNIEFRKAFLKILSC
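Agonist mode: compounds and dopamine controls were applied to plated cells for 90 min at 37 degrees C after an overnight attachment at 1500 cells/well. Luminescent read-out followed 30 - 60 minutes at room temperature with DiscoveRx detection reagent.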
DRD3 antagonist: antagonists of human D3 dopamine receptor; D3R cells, DiscoveRx beta-arrestin luminescence, antagonist mode; stronger effect = lower value; max response, negative = inhibition, %; 360,000 tested, 2.5% active; AID 652054; P35462; in the data active means max response below about -50%; inconclusive means no clear call, values can overlap the other calls; further: on the % scale 0 is the no-effect control and ±100 the full control effect
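Cells expressing the human receptor were seeded at 1500 cells/well, incubated overnight at 37 degrees C in 5% CO2, then exposed to library compounds with dopamine controls for 90 minutes at 37 degrees C before luminescent detection.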
ATXN2 expr inh: inhibitors of ATXN2 expression; HEK-293 ATXN2-luciferase reporter, luminescence, 24 h; 360,000 tested, 0.72% active; Potency, µM (top dose mostly 57 µM), without a hit: at the top dose activity change, negative = inhibition, usual class: inhibitors; further: potency means the concentration at half of the fitted maximal effect; on the % scale 0 is the no-effect control and ±100 the full control effect; nearly all actives have a fitted effect of over 55% in size
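qHTS (up to 57 uM final) was run with 24 h compound exposure of reporter cells at 37 °C. Each well was multiplexed: SteadyGlo luminescence measured ATXN2-luciferase expression after a fluorogenic Gly-Phe-AFC viability readout (25 uM final).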
HepG2 viability: kills HepG2 cells in TGF-b inhibitor counter-screen | HepG2 CAGA-GFP viability, ATP luminescence, 18 h | Potency, µM (top dose mostly 46.1 µM), for the others: top-dose activity change, negative = cytotoxicity, hits mostly cytotoxic | 410,000 tested, 0.76% active; further: potency means the concentration at half of the fitted maximal effect
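HepG2 CAGA-GFP cells (1000/well, DMEM with 1% FBS) received compound, then TGF-beta at 500 pg/mL final, and were incubated 18 hours at 37 degrees C. Viability was read by CellTiter-Glo luminescence. Media-only wells were set as complete cell-killing and DMSO as no toxicity.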
Active calls of the source: *; i = inactive; u = inconclusive; x = no result given; [ ] = remark or other dose. Unless noted, the call rests on the fitted dose curve; in most records, active means well fitted curve in the direction sought with a large enough effect; inconclusive means small, poorly fitted or top-dose-only effect, or another doubt; inactive means no such curve, though single readings can be large; an effect the other way counts as inactive or inconclusive.

SMILES	TGFb inhibitor	ATXN viability	DRD3 agonist	DRD3 antagonist	ATXN2 expr inh	HepG2 viability
CSc1ccccc1C(=O)C1CCCN(Cc2cnn(-c3ccccc3)c2)C1 (stereo unspecified)	-13%	i	-17	-76*	-34%[11.3 µM]	2%
CCCCN(C)C(=O)c1nc2ccccn2c1CNCCCn1ncc2ccccc21	-2%	i	-14	-77*	-2%	-46%
Cc1ccc2nc(SCC3CCCCO3)[nH]c2c1 (stereo unspecified)	-3%	i	-3	-16	11µM*	25%
Fc1cccc(/C=C2\CCCC3=C2NC(=S)NC3c2cccc(F)c2)c1 (stereo unspecified)	8.9µM*	i	-16	-19	x	-12%
Cc1ccc2[nH]c(=O)c(CN(CCCO)Cc3nnnn3Cc3ccccc3)cc2c1	-14%	x	x	x	x	-22%
COc1cc(OC)c(/C=C/c2cc(/C=C/c3c(OC)cc(OC)cc3OC)[n+](C)c3ccccc23)c(OC)c1	u	x	x	x	x	-45%
Cc1oc(-c2ccc(Cl)cc2)nc1CN1CCCC(C(=O)NCCc2ccc(Cl)cc2)C1 (stereo unspecified)	u	u	-17	x	-15%	-40%
COc1ccc(N(Cc2cccs2)C(=O)Nc2cccc(Cl)c2)cc1	u	x	-2	x	x	-20%
CC1CCN(Cc2c(C#N)c3ccccc3n2C)CC1	14%	i	1	-75*	-3%	-25%
COC(=O)c1ccc(C(=O)NCC2Cc3cc(F)cc(-c4cncnc4)c3O2)cc1 (stereo unspecified)	x	i	x	x	x	x
O=C(NCCCN1CCN(c2ccc(F)cc2)CC1)c1cc2c(Cl)nc3ccccc3c2s1	-16%	i	-8	x	3%	-5%
O=C(Nc1ccc(F)cc1)Nc1csc2c1CCCC2	u	x	-18	x	x	-44%
Oc1ccc(C[C@@H]2CNCCN2CCc2cc(C(F)(F)F)cc(C(F)(F)F)c2)cc1	u	u	-25	-5	20µM*	-93%
CCOc1ccc(C2C(=O)N(C3CCCCCC3)CC(=O)N2Cc2ccc(C)cc2)cc1OC (stereo unspecified)	-47%	x	-20	x	x	-37%
CC1(C)CC(=O)C(C=Nc2cc(C(=O)c3ccccc3)ccc2N)=C(O)C1	-8%	i	-27	-125*	50%	-7%
O=C(NC(=S)Nc1ccccn1)c1cc(-c2ccccc2)nc2ccccc12	-2%	i	2	-4	-6%	-3%
CCc1nc2cc(C(=O)N(C)CC3CCCN(C)C3)cc(NC(=O)c3ccccc3OC)c2n1C (stereo unspecified)	x	i	x	x	x	x
Cc1ccccc1C1=CCN(c2ncc(NC(=O)c3ccc(Cl)cc3)cc2C(=O)O)CC1	0%	x	0	x	x	0%
CCN(c1ccccc1)S(=O)(=O)c1cccc(C(=O)NCC(c2ccco2)N2CCCC2)c1 (stereo unspecified)	u	i	-9	-58*	-17%	-34%
O/N=C/c1cn(-c2ccccc2)nc1-c1cccnc1	-13%	i	-3	-16	-36%	2%
COc1ccccc1CN1CCC(n2cc(C(=O)N3CCCCC3)nn2)CC1	x	i	x	x	x	x
O=[N+]([O-])c1ccc(Cl)c(/C=N/N2CCN(Cc3ccccc3)CC2)c1	0%	x	0	-16	x	-2%
COc1ccc(/C=C2\CCCCC2=O)cc1	-4%	i	-3	-7	4%	-53%
O=C(NC1CCN(Cc2ccc(F)cc2)CC1)c1ccccc1	u	i	-49	-72*	-9%	3%
COC(=O)c1ccc(NC(=O)c2cc3cc(C)ccc3n2C)cc1	u	i	8	x	-5%	-17%
SMILES	TGFb inhibitor	ATXN viability	DRD3 agonist	DRD3 antagonist	ATXN2 expr inh	HepG2 viability
COc1ccccc1C(C)NCC(=O)Nc1ccccc1C(F)(F)F (stereo unspecified)	-22%	i	-8	-57*	-5%	3%
Cc1nn(S(=O)(=O)c2ccccc2)c(C)c1Sc1ccc([N+](=O)[O-])cc1	-2%	i	-1	-80*	-2%	0%
O=C(Nc1c(Cl)cc2c(c1Cl)Cc1cc([N+](=O)[O-])ccc1-2)C(Cl)Cl	7.1µM*	u	4	18	12%	-56%
Cc1cc(C)c(Cn2cnc(-c3ccc([N+](=O)[O-])cc3)c2)c(C)c1	u	i	-22	-28	-25%	-32%
CCCOc1ccc(C(=O)C(CN2CCCC2)c2ccccc2)cc1 (stereo unspecified)	u	u	-30	-11	u	-92%
O=C(CCC(=O)Nc1ccc(Br)cc1)N/N=C/c1ccccc1F	-25%	i	-6	3	6%	1.8µM*
CCOc1cc(NC(=O)C2CCCCC2)c(OCC)cc1NC(=O)c1ccccn1	17%	i	49*	17	-12%	-1%
Cc1ccc(N=Cc2cc(Cc3ccccc3Cl)cc([N+](=O)[O-])c2O)c(O)c1	u	u	-9	-74*	u	-25%
CCC(CC)C(=O)N(C)c1c(C)nc2c(OCc3cc(Cl)cc(Cl)c3)cccn12	13µM*	i	-9	u	-25%	-93%
C/C(=N\NC(=O)c1c[nH]c2ccccc12)c1ccccn1	18%	x	-8	u	u	-25%
CCn1c(C)c(C)c2cc(C(=O)NCCCN3CCCCCC3)ccc21	-8%	i	-19	-29	-10%	-13%
C=CC(=O)Nc1cccc(Oc2ncnc3[nH]cc(-c4cnc5ccccc5c4)c23)c1	-25%	u	2	23	15%	-15%
Cc1ccc(C)c(N2CCN(CCCNC(=O)Cn3cccc3C(=O)c3ccccc3C)CC2)c1	u	u	-8	-57*	u	-80%
Cc1cc(C(=O)COC(=O)c2ccccc2Br)c(C)n1CC1CCCO1 (stereo unspecified)	-8%	i	13	-6	-24%	-10%
CC(CN1c2ccccc2Sc2ccccc21)N(C)C (stereo unspecified)	-15%	u	-79	-98*	u	-39%
Cc1nc(N2CCN(c3ccccn3)CC2)c2c(C)c(C(=O)Nc3c(F)cc(F)cc3Br)sc2n1	-18%	i	39*	40	-20%	-4%
